Sampled rows, rich in hits. Any-hit rate of the full collection: about 3.7%.
FBA Mtb inh = Mtb FBA enzyme inhibitors, primary screen, biochemical, fluorescence, strain H37Rv; purified M. tuberculosis FBA, fluorescence read-out; hit rate 2.3% among 360,000; AID 588726, 2011; inhibition, % at 1 µM; in the data active means inhibition above about 27%
Target sequence (P9WQA3 whole entry, looked up): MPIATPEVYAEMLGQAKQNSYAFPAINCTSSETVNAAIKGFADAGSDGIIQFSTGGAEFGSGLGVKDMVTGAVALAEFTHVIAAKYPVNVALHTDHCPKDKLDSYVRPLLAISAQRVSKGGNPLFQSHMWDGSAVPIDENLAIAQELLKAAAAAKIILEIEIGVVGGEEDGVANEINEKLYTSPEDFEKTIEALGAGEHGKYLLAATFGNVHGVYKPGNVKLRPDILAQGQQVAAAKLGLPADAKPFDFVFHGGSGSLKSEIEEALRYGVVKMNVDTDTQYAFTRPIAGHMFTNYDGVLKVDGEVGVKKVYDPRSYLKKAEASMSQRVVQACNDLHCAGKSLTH
FadD28 FP inh = inhibitors of FadD28 bisubstrate probe binding, primary screen, biochemical, fluorescence polarization, single point; hit rate 0.22% among 360,000; inhibition, % at 12.5 µM; Mycobacterium tuberculosis FadD28 fatty-acid-AMP ligase; AID 588549, 2011; in the data active means inhibition above about 8.5%, passing the limit was not always enough
GDH-TPI counter-1 = GDH-TPI coupling enzyme inhibitors, primary screen, artefact control for M. tuberculosis FBA inhibitor project, biochemical, absorbance, full deck; GDH-TPI coupled enzyme counterscreen, NADH absorbance; inhibition, % at 4.8 µM; hit rate 1.2% among 360,000; in the data active means inhibition above about 30%
Mtb betalactam = beta-lactam sensitization of Mtb H37Rv, H37Rv. M. tuberculosis H37Rv growth with meropenem, percent inhibition. inhibition, % at 25 µM. hit rate 0.27% among 330,000;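 further: growth measured after seven days incubation then overnight dye step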
Rv3671c inh = Rv3671c serine protease inhibitors, primary screen, biochemical, fluorescence polarization, M. tuberculosis H37Rv; P9WHR9; AID 2606, 2010; hit rate 0.048% among 320,000; inhibition, % at 5.96 µM; in the data active means inhibition above about 38%;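 further: extracellular domain of Rv3671c used as enzyme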
UGM FP inh = M. tuberculosis UGM enzyme inhibitors, primary screen, biochemical, fluorescence polarization, single point; UDP-galactopyranose mutase (Mycobacterium tuberculosis (strain ATCC 25618 / H37Rv)), …; purified UGM, fluorescence polarization probe displacement; inhibition, % at 10 µM; hit rate 0.06% among 320,000; AID 504406, 2011; in the data active means inhibition above about 10%, passing the limit was not always enough
Mtb FBA confirm = M. tuberculosis aldolase blockers, biochemical, fluorescence, strain H37Rv, confirmation; shares compounds with FBA Mtb inh; purified M. tuberculosis FBA, fluorescence read-out; inhibition, % at 1 µM; hit rate 78% among 5,600; AID 651616, 2012; in the data active means inhibition above about 27%
GDH-TPI counter-2 = GDH-TPI coupling enzyme inhibitors, artefact control for M. tuberculosis FBA inhibitor project, biochemical, fluorescence, high throughput. shares compounds with FBA Mtb inh. GDH-TPI coupled enzyme counterscreen. inhibition, % at 1 µM. hit rate 81% among 5,600. AID 652141, 2013; in the data active means inhibition above about 10%
GDH-TPI dose = GDH-TPI coupling enzyme inhibitors, dose response, artefact control for M. tuberculosis FBA inhibitor project, biochemical, fluorescence, IC50 | shares compounds with FBA Mtb inh | IC50, µM | GDH-TPI coupled enzyme assay, artifact counterscreen | hit rate 79% among 170
Of the large screens only hits and unclear results are named; the others gave an inactive call (follow-up assays come after a bar, where shown). Unless noted, how the calls were made is not given here.

O=C1OC(c2ccc([N+](=O)[O-])cc2)=N/C1=C/N1CC2CC(C1)c1cccc(=O)n1C2 (stereo unspecified)	none
O=C(N/N=C/c1ccc(Br)s1)c1ccc([N+](=O)[O-])cc1	none
COc1ccc2cc(C(=O)/C=C/c3cc(OC)c(OC)c(OC)c3)ccc2c1	none
COCCNC(=O)C1(C)CCN(C(=O)c2ccc3c(c2)C(C)(C)CCC3(C)C)C1 (stereo unspecified)	FBA Mtb inh 27 (no result: Mtb betalactam, Rv3671c inh, UGM FP inh) | Mtb FBA confirm inactive | GDH-TPI counter-2 inactive
CSc1scc2c1-c1nc(SCC(=O)C(C)(C)C)ncc1CC2	FBA Mtb inh 30 | Mtb FBA confirm 67 | GDH-TPI counter-2 48
O=C(Nc1ccc(N2CCOCC2)cc1)C1CCN(S(=O)(=O)c2ccccc2F)CC1	FBA Mtb inh 37 | Mtb FBA confirm inactive | GDH-TPI counter-2 19
Cc1c(C)c2ccc(OCC(=O)NCCN3CCOCC3)c(C)c2oc1=O	FBA Mtb inh 46.8 | Mtb FBA confirm active | GDH-TPI counter-2 active
Cc1cccc(CN2CCN([C@@H]3CS(=O)(=O)N[C@H]3COCc3ccccc3)CC2)c1	none (no result: GDH-TPI counter-1, Mtb betalactam, Rv3671c inh, UGM FP inh)
O=C(c1cc(C2CCCCN2S(=O)(=O)Cc2ccccc2)on1)N1CCOCC1 (stereo unspecified)	none (no result: Mtb betalactam, Rv3671c inh, UGM FP inh)
CCc1cc(=O)oc2cc(C)cc(OCC(=O)N[C@@H](CSCc3ccccc3)C(=O)O)c12	FBA Mtb inh 36.8 | Mtb FBA confirm active | GDH-TPI counter-2 162.1
CC(C)(C)c1ccc(CSc2nc(N)cc(=O)[nH]2)cc1	none
NC(=S)N/N=C1\c2ccccc2-c2c(C(=O)O)cccc21	none
COc1cc(-c2cc(C(=O)NCc3ccco3)c3ccccc3n2)cc(OC)c1OC	none
O=c1[nH]c(=O)n2ncnc2[nH]1	none (no result: Mtb betalactam, Rv3671c inh, UGM FP inh)
NC(Cc1ccc(F)cc1)c1csc(Nc2ccc(C(=O)NCCCO)cn2)n1 (stereo unspecified)	none (no result: Mtb betalactam, Rv3671c inh, UGM FP inh)
CC1=C(C#N)C(C)C2=C(CC(C)(C)CC2=O)N1 (stereo unspecified)	FBA Mtb inh 57 | Mtb FBA confirm 71 | GDH-TPI counter-2 65
CCN1CCCC1Cn1cnc2c([nH]c3ccc(OC)cc32)c1=O (stereo unspecified)	FBA Mtb inh 57 | Mtb FBA confirm 157 | GDH-TPI counter-2 125
CCCCNC(=O)c1ccc2c(OCC)n(CCCC)nc2c1	FBA Mtb inh 65 | Mtb FBA confirm 93 | GDH-TPI counter-2 61
CCCCCn1c(N)c(C#N)c2nc3ccccc3nc21	FBA Mtb inh 111 | Mtb FBA confirm inactive | GDH-TPI counter-2 inactive
NC(=O)c1oc2ccccc2c1NC(=O)c1ccc([N+](=O)[O-])o1	none
O=C(N/N=C/c1ccc(-c2ccc(Br)cc2)o1)c1ccc2c(c1)OCO2	none
COc1cc2[nH]c3c(=O)n(CCN4CCCCC4)cnc3c2cc1OC	FBA Mtb inh 41 | Mtb FBA confirm 107 | GDH-TPI counter-2 92
COc1ccc([N+](=O)[O-])cc1NCc1c(F)cccc1F	none (no result: Mtb betalactam, Rv3671c inh, UGM FP inh)
CCCC(=O)N1CCC1(C)C(=O)Nc1cccc(OC(C)C)c1 (stereo unspecified)	none (no result: Mtb betalactam, Rv3671c inh, UGM FP inh)
Cc1ncc(C(O)c2ccc(N(C)C)cc2)n1Cc1ccccc1 (stereo unspecified)	none (no result: Mtb betalactam, Rv3671c inh, UGM FP inh)
Cc1ccc(S(=O)(=O)N2C[C@H]3[C@H]4C(=O)N(Cc5ccccc5)C(=O)[C@H]4CC(=O)[C@H]3[C@@H]2c2cccc3ccccc23)cc1	none (no result: GDH-TPI counter-1, Mtb betalactam, Rv3671c inh, UGM FP inh)
ClCc1nc2ccccc2c2ccccc12	none
Cc1cccn2c(=O)c3cc(C(=O)NCCc4ccccc4)sc3nc12	FBA Mtb inh 35.0 | Mtb FBA confirm inactive | GDH-TPI counter-2 inactive
COc1ccc(C(=O)/C=C/Nc2ccc(S(=O)(=O)Nc3cc(OC)nc(OC)n3)cc2)c(OC)c1	none
Cc1cc(=O)oc2cc(OCC(=O)N3CCCC3)c(Cl)cc12	FBA Mtb inh 31 | Mtb FBA confirm inactive | GDH-TPI counter-2 24
CCOc1ccc(N=Cc2ccc([N+](=O)[O-])cc2)c(O)c1	none (no result: Mtb betalactam, Rv3671c inh, UGM FP inh)
S=C(NCCc1ccccn1)Nc1ccc(Cl)cc1Cl	none
O=C(NC1CCCCC1)c1cccc(N2C(=O)CCC2=O)c1	none (no result: Mtb betalactam, Rv3671c inh, UGM FP inh)
O=C(CSCC(=O)Nc1ccccc1)N/N=C/c1c(O)ccc2ccccc12	none (no result: Mtb betalactam)
COc1ccc2[nH]c3c(=O)n(Cc4ccncc4)cnc3c2c1	FBA Mtb inh 101 | Mtb FBA confirm inactive | GDH-TPI counter-2 inactive | GDH-TPI dose 1.9
CSCc1ccc(C(=O)NCCSc2ccc(Br)cc2)cc1	none
Cc1ccc(N2CC(NS(=O)(=O)c3cccnc3)CC2=O)cc1C (stereo unspecified)	none
CS(=O)(=O)Nc1ccccc1C(=O)O	FBA Mtb inh 28 | Mtb FBA confirm 117 | GDH-TPI counter-2 104
COC(=O)c1cnn2c3c(c(C)nc12)CCCC3	FBA Mtb inh 74 | Mtb FBA confirm 130 | GDH-TPI counter-2 107
O=[N+]([O-])c1ccccc1S(=O)(=O)N1CCCCC1	none
CCOc1ccccc1C(=O)NCC(=O)NCC(c1ccco1)N1CCCCC1 (stereo unspecified)	none
COc1ccc(CNC(=O)C2CCN(S(=O)(=O)N3CCCC3)CC2)cc1	none
CC(C)=CCOc1ccc2ccc(=O)oc2c1	FBA Mtb inh 65 | Mtb FBA confirm 60 | GDH-TPI counter-2 50
CCOc1ccccc1N=Cc1c(O)c2ccccc2oc1=O	none
COc1ccc(C2CC(c3ccccc3)=NN2c2ccc(Cl)c(C(=O)O)c2)cc1 (stereo unspecified)	FBA Mtb inh 86 | Mtb FBA confirm active | GDH-TPI counter-2 active

Assay outcomes as filed in PubChem.
